LmPK inhibitor: LmPK (Leishmania mexicana) enzyme inhibition; Potency, µM (highest dose often 57.5 µM), usual class: inhibitors; actives 0.37% (n = 290,000); purified LmPK, Kinase-Glo ATP luminescence, 1 h
Target sequence (Q27686 whole entry, looked up): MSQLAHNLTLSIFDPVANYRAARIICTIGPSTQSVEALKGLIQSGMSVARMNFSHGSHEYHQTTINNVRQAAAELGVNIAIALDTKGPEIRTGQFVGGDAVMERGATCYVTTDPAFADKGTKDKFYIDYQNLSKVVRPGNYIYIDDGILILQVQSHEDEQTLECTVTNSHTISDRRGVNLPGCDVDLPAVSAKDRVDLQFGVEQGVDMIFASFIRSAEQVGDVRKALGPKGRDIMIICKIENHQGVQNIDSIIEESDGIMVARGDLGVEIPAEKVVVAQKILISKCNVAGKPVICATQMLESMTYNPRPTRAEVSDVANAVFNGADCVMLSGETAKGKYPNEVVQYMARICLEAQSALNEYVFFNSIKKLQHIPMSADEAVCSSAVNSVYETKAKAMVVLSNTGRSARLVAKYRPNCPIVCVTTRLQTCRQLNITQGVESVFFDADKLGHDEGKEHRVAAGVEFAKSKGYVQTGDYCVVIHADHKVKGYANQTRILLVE
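Pyruvate kinase activity monitored as ATP production (luciferase luminescence). Conditions: 0.1 nM enzyme, 0.5 mM PEP, 0.1 mM ADP, 1 h, RT; normalized against uninhibited and no-enzyme wells.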
Shiga inhibitor: Shiga toxin inhibition; AID 2315; Vero cells, Shiga toxin protein synthesis inhibition reporter; actives 9.2% (n = 290,000); inhibition, % at 38.7 µM; in the data active means inhibition mostly above about 28%, no sharp cut-off; inactive means mostly below about 43%
FBPA Giardia inh: blocks Giardia fructose-bisphosphate aldolase activity. A8B2U2. purified Giardia FBPA. Potency, µM (doses to about 59.6 µM), most hits filed as inhibitors. actives 0.71% (n = 290,000). AID 2451; further: nearly all actives have a fitted effect of over 55% in size
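40 nM FBPA preincubated 10 min at RT with compound (up to 57.5 uM final), then substrate plus GAPDH/TPI/NAD/arsenate coupling and diaphorase/resazurin added. Fluorescence read after 20 min at RT, 525/598 nm.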
CHX counter: counter-screen for Shiga toxin inhibitors: cycloheximide protein synthesis inhibition; cell reporter, cycloheximide protein synthesis inhibition counterscreen; max response, %; actives 12% (n = 300,000); in the data active means max response mostly above about 13%, no sharp cut-off; inactive means mostly below about 14%; further: read at 38.3 µM for the half of the compounds with a filed dose
NS1 inh: inhibitors of influenza NS1 protein function; Potency, µM (highest dose often 46.1 µM); actives 0.4% (n = 270,000); AID 2326; calls by dose curve; further: actives are rising curves; nearly all actives have a fitted effect of over 50% in size
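S. cerevisiae expressing influenza A NS1, grown in glucose, washed, then diluted 1:100 into pH 6.0 -URA galactose medium with 23 nl compound. Growth recovery read as OD600; NS1-free strain serves as control.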
Numbers stand for hits; i = inactive; ? = inconclusive; nt = no result shown; + = active, no number; [ ] = another dose, or the depositor's remark. Compounds with a hit are over-represented: about 14% of the library has one in this group of screens. Unless noted, the call rests on the fitted dose curve; in most records, active means well fitted curve in the direction sought with a large enough effect; inconclusive means small, poorly fitted or top-dose-only effect, or another doubt; inactive means no such curve, though single readings can be large; an effect the other way counts as inactive or inconclusive.

SMILES	LmPK inhibitor	Shiga inhibitor	FBPA Giardia inh	CHX counter	NS1 inh
O=C(Oc1ccc2ccccc2c1)c1ccccc1	i	i	i	22	i
C(=N\Nc1nc2ccccc2[nH]1)/c1ccccn1	?	i	?	i	nt
Cc1ccccc1Nc1nc2ccccc2s1	i	135	i	66	i
COC(=O)c1nn(-c2ccccc2)nc1-c1nn(-c2ccccc2)nc1C(=O)OC	i	i	i	i	i
CCCCc1nc2c(c3c1C[C@H](C)OC3)CN(S(=O)(=O)c1ccc(Cl)c3nonc13)CC2	i[11.5 µM]	nt	i[12.9 µM]	nt	nt
O=C(O)CN1C(=O)/C(=C\c2cccc(OCc3ccc(Cl)cc3Cl)c2)SC1=S	i	68	i	22	?
c1ccc2c(c1)nc(N1CCOCC1)c1nnnn12	i	+	i	32.3	i
COc1ccc(-n2cnc3cc(N)ccc32)cc1	i	i	i	13	i
N[C@@H](CCCCNC(=O)CCCC[C@@H]1SC[C@H]2NC(=O)N[C@H]12)C(=O)O	nt	i	i	i	nt
Cc1nc2ccc(NC(=O)Cc3cccc(F)c3)cc2s1	i	39	i	36	nt
C=CCc1ccc(OCCCOc2ccc(C(=O)O)cc2)c(OC)c1	i	i	i	i	i
COc1nc(Nc2ccc([N+](=O)[O-])cc2)nc(NC2CCCCC2)n1	i	77.9	i	42.9	nt
COc1ccc(N2C(=O)CSC23C(=O)N(CC(=O)NC2CCCC2)c2ccccc23)cc1 (centres undefined)	i	i	i	i	i
COCCn1c(=O)c(C)nc2cnc(Oc3cccc(Cl)c3)nc21	nt	nt	i	nt	nt
CC(C)CO/N=C1/C[C@@H](O)[C@@H](O)[C@@H]2[C@@H]3C(=O)N(C(C)(C)C)C(=O)[C@H]3CC[C@@H]12	nt	nt	i[12.9 µM]	nt	nt
COc1ccc(NC(=O)N2CCCc3cccc(C)c32)cc1	i	i	i	i	i
Cn1nnnc1SCc1ccc(C(=O)Nc2ccc(Br)cc2)cc1	i	57	i	47	i
COc1ccc(C(=O)N2CCC[C@@]3(CCN(C)C3)C2)cc1	nt	nt	i	nt	nt
Oc1cc(NCc2cccnc2)ccc1-c1nc2ccccc2o1	i	84	i	53	i
CCn1c(SCC(=O)N2CCC(C)CC2)nc2c1c(=O)n(C)c(=O)n2C	i	i	i	i	i
Cc1cc(=O)[nH]c(N/N=C/c2ccc(O)c(O)c2)n1	i	i	i	i	i
CSCc1ccc(C(=O)N2CCCC(Nc3ccc4c(c3)OCCO4)C2)o1 (centres undefined)	i	i	i	i	i
CC(=O)c1ccc(OCC(O)Cn2nnc3ccccc32)cc1 (centres undefined)	i	i	i	39	i
CC(C)(C)Nc1nc(Cl)nc(Nc2ccccc2)n1	i	88	i	56	i
Cc1ccccc1OCC(=O)N/N=C/c1ccc2c(c1)OCCO2	i	i	i	30.9	i
SMILES	LmPK inhibitor	Shiga inhibitor	FBPA Giardia inh	CHX counter	NS1 inh
CCCCNC(=S)Nc1ccc(Cl)cc1	i	45.2	i	i	i
CCOc1ccc(C(=O)CCCC(=O)c2ccc(OCC)cc2)cc1	i	nt	i	47	i
Cc1nc2sc3c(c2c(=N)n1N)CCCC3	i	i	i	i	i
Cc1ccc(C(=O)N2CCc3ccccc32)o1	14.1µM	97.7	i	56.8	i
NCCCCCc1cnc[nH]1	nt	i	?	i	nt
O=C(NCc1ccc2c(c1)OCO2)Nc1ccc(F)cc1	i	44	i	37	i
CCN1C(=O)/C(=C/c2ccc(N3CCCC3)cc2)NC1=S	i	i	i	66	?
O=C(N=Nc1c(O)[nH]c2ccccc12)c1cc(NS(=O)(=O)c2cccs2)cc(NS(=O)(=O)c2cccs2)c1	i	i	i	i	nt
CCNC(=O)O/N=C(\C)c1sc(-c2ccc(Cl)cc2)nc1C	i	114	i	52	i
COc1ccccc1N1CCN(C(=S)Nc2ccc(F)cc2)CC1	i	45	i	34	i
O=c1cc(N2CCNCC2)oc2c(-c3ccccc3)cccc12	nt	i	i	i	nt
Cc1c(NC(=O)Nc2cccs2)cccc1[N+](=O)[O-]	i	i	i	12	nt
COc1ccc(CCC(=O)Nc2ccc3c(c2)OCO3)cc1	i	i	i	i	i
Cc1nn(C)c(C(=O)NC(=S)Nc2ccccc2Br)c1Cl	i	i	nt	22	i
COc1ccc(C(C(=O)NCC2CCCO2)N(C(=O)CNC(=O)c2ccco2)c2cc(C)ccc2C)cc1OC (centres undefined)	i	i	i	i	i
Cc1ccc2c(c1)C(c1ccccc1)N(C(=O)CC(C)C)CC(=O)N2 (centres undefined)	i	i	i	i	i
